# Tests used:
# Test in all cases: HT-SELEX; 20 mM HEPES pH 7, 140 mM KCl, 5 mM NaCl, 1 mM K2HPO4, 2 mM MgSO4, 100 uM EGTA, ZnSO4, 0.1% Tween20; room temperature, 1 h; high values mean tight binding
# Settings in all cases: protein: ivt; tags: eGFP (N-terminal); dsDNA, one strand shown
# ZNF721 full-length = ZNF721 full-length (Homo sapiens, UniProt Q8TF20-2 1-923)
# In short: (§1)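 Full-length or DNA-binding-domain forms of a tagged transcription factor were produced in HEK293 lysate or cell-free extract and immobilised on beads. Incubation with a randomized 40-base DNA library ran for 1 h at room temperature in HEPES/KCl low-stringency buffer with Tween20, after which bound DNA was washed, heat-eluted, PCR-amplified over successive cycles and Illumina-sequenced. Binding strength is given as the relative k-mer count in selected reads, higher for tighter binding.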
# ZNF721 DBD2 = ZNF721 DBD2 (Homo sapiens, UniProt Q8TF20-2 395-923)
# In short: as §1
# ZNF721 DBD1 = ZNF721 DBD1 (Homo sapiens, UniProt Q8TF20-2 29-461)
# In short: as §1
# Sequence of ZNF721 DBD2 (Q8TF20 383-911): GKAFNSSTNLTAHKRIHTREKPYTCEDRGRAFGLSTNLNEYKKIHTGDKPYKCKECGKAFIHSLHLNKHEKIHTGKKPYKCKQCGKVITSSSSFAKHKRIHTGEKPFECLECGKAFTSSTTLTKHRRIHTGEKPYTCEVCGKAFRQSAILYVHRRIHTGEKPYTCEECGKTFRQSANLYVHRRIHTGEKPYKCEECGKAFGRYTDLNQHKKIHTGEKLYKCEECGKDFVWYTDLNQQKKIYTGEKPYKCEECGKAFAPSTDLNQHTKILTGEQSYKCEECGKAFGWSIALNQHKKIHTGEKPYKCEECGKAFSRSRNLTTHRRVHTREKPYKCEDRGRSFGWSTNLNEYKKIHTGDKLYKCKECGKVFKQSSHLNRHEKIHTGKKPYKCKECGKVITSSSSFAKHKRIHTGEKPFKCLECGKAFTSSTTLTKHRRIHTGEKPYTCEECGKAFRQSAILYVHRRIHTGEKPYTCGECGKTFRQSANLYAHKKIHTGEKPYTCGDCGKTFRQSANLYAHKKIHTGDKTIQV
# Sequence of ZNF721 DBD1 (Q8TF20 17-449): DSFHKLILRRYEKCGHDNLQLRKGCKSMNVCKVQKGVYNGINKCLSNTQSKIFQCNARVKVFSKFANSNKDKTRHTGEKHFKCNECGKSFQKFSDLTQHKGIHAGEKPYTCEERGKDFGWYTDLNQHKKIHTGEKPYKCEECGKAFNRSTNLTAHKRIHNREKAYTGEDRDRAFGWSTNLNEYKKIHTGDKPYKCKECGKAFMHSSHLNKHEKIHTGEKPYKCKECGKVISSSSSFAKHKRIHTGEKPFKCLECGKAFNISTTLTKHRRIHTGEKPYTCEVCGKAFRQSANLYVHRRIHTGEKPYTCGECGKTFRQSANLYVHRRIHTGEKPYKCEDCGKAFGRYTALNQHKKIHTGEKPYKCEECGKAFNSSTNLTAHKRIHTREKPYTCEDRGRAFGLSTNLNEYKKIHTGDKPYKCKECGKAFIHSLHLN
# Sequence of ZNF721 full-length (Q8TF20 other isoform, or with tags, fused parts or gaps): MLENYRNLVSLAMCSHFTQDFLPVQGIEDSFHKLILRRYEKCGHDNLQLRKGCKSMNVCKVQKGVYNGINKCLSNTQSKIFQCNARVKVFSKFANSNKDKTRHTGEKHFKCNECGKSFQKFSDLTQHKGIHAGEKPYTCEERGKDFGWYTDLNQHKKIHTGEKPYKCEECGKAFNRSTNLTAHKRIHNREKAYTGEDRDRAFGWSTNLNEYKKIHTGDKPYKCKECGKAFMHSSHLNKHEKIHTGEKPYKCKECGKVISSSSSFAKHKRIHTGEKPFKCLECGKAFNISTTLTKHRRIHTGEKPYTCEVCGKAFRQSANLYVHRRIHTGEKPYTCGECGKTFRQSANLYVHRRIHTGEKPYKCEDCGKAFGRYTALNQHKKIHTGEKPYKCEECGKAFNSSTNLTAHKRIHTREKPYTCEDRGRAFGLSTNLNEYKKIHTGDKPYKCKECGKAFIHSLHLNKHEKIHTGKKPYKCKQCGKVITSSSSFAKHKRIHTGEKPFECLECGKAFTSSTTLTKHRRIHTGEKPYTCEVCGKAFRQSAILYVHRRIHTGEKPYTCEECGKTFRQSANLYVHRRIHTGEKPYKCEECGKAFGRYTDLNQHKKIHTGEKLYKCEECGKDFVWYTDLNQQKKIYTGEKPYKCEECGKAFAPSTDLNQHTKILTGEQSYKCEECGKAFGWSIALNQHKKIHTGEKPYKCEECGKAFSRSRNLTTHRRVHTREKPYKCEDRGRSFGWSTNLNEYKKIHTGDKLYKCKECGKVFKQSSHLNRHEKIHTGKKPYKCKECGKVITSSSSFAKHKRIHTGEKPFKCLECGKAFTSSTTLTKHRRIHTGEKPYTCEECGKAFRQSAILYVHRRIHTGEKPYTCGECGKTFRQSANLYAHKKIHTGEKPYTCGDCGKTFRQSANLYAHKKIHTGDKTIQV
Sequence,binding signal (ZNF721 full-length) [relative 10-mer count],binding signal (ZNF721 DBD2) [relative 10-mer count],binding signal (ZNF721 DBD1) [relative 10-mer count]
AACAGCATGC,0.113,0.163,
CACAAAACAG,0.147,0.156,
AACAGTGTTG,0.127,0.327,
CCCCCTACCC,0.155,0.003,0.0072
ACAGGGTATC,0.137,0.2,
AAAAGAACAG,0.113,0.0777,
AAAAAACAGC,1,0.902,
ACAAAGCAGT,0.146,0.174,
AACAGAGTAC,0.127,0.166,
CACCACCCCA,0.222,0.00683,0.00803
ATGCTGTTTC,0.143,0.178,
CAAAGCAGCG,0.114,0.158,
AAAAACAGTC,0.149,0.169,
ACAGTGTATC,0.137,0.202,
CAGAAAAAAG,0.147,0.0475,0.0308
AAAACAGTGC,0.121,0.195,
ACAGTGTTTC,0.14,0.272,
AACCCTGCTT,0.197,0.258,
AGACACTGCT,0.109,0.127,
CTGTTTTTTA,0.204,0.282,
CCCTGTTTTC,0.162,0.186,
CAGTGTTACC,0.128,0.259,
AAAAACAGAA,0.108,0.0718,

Sequence,binding signal (ZNF721 full-length) [relative 10-mer count],binding signal (ZNF721 DBD2) [relative 10-mer count],binding signal (ZNF721 DBD1) [relative 10-mer count]
AAACACTGCT,0.109,0.18,
GAAACGCTGC,0.102,0.169,
CAGGGTTTCC,0.162,0.368,
AAAAACAGGA,0.104,0.113,
ACAAAACAGC,0.249,0.272,
CCCCGTCCCC,0.212,0.00192,0.00789
AACAAACAGC,0.119,0.0709,
CCTACCCCCC,0.127,0.00707,0.00555
CCGCCCCCGC,0.127,0.0018,0.00491
AAAAACAGAG,0.212,0.213,
TAAAACAGCA,0.152,0.177,
CAAAGCAGTG,0.119,0.198,
GCTGTTTTTA,0.135,0.204,
AAAACAGCAG,0.243,0.264,
AACAAGCAGC,0.132,0.0997,0.0039
ACAAAAACAG,0.13,0.173,
AAGCAGCGTC,0.112,0.133,
AAAAACTAGC,0.103,0.135,
CAAAACAGCG,0.142,0.176,
GCAACACTGC,0.135,0.238,
AAAAACAGGG,0.283,0.337,
AAACAGTGTA,0.179,0.225,
